Experimental data: PubChem BioAssay (NCI)
This is part of a sample that, as a whole, favours compounds with a hit. Of some 79,000 tested, about 15% had one in any assay. The source made the active and inactive calls. No stated cut-off is given here; in the data, active means growth inhibition above about 70%; inactive means the rest.

How the values were obtained:
[1] = NCI Yeast Anticancer Drug Screen. Data for the rad52 strain (AID 147);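 further: 0% = growth of vehicle-treated control cultures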; conditions: S. cerevisiae rad52 mutant growth inhibition, stronger effect = higher value
Summary of the method: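 Compounds are applied to a genetically defined yeast strain lacking normal DNA damage repair, and inhibition of growth is expressed relative to cultures given vehicle only.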

[2] = NCI Yeast Anticancer Drug Screen. Data for the wt1 strain (AID 149);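 further: 0% = growth of vehicle-treated wt1 cultures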; conditions: S. cerevisiae wt1 strain (SPY 50644) growth inhibition, stronger effect = higher value
Summary of the method: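 wt1 strain grown with compound or vehicle; inhibition taken from the growth difference.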

[3] = NCI Yeast Anticancer Drug Screen. Data for the rad50EPP+ strain (AID 151);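 further: 0% = growth of vehicle-treated control cultures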; conditions: S. cerevisiae rad50 mutant strain, stronger effect = higher value
Summary of the method: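 Compounds were applied to the rad50EPP+ yeast strain, which bears a defined DNA repair alteration, and growth inhibition was determined relative to vehicle-treated cultures.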

[4] = NCI Yeast Anticancer Drug Screen. Data for the mgt1 strain (AID 153); conditions: S. cerevisiae mgt1 mutant growth inhibition, stronger effect = higher value
Summary of the method: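 Strain: mgt1 yeast, one of a set carrying defined DNA damage repair or cell cycle control alterations. Compound-treated growth compared with vehicle.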

[5] = NCI Yeast Anticancer Drug Screen. Data for the rad50 strain (AID 155);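 further: 0% = growth of vehicle-only cultures of the same strain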; conditions: S. cerevisiae rad50 strain growth inhibition, stronger effect = higher value
Summary of the method: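 DNA repair mutant yeast, compound exposure, growth read-out; inhibition is taken relative to vehicle.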

[6] = NCI Yeast Anticancer Drug Screen. Data for the mec2-1 strain (AID 157); conditions: S. cerevisiae mec2-1 strain, stronger effect = higher value
Summary of the method: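 Strain: mec2-1 (DNA repair/cell cycle alteration). Compound exposure, then growth measured; inhibition expressed relative to vehicle.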

[7] = NCI Yeast Anticancer Drug Screen. Data for the sgs1 mgt1 strain (AID 161);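 further: 0% = growth of cultures given vehicle only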; conditions: S. cerevisiae sgs1 mgt1 strain, stronger effect = higher value
Summary of the method: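 Mutant yeast exposed to compound; growth scored against vehicle-only wells.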

[8] = NCI Yeast Anticancer Drug Screen. Data for the CLN2oe strain (AID 163);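 further: 0% = growth of vehicle-only control cultures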; conditions: S. cerevisiae CLN2oe strain, stronger effect = higher value
Summary of the method: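 Growth of a genetically modified yeast strain is measured after compound exposure and compared with cultures given vehicle alone.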

[9] = NCI Yeast Anticancer Drug Screen. Data for the cln2 rad14 strain (AID 165);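 further: 0% = growth equal to vehicle treated cultures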; conditions: S. cerevisiae cln2 rad14 strain, stronger effect = higher value
Summary of the method: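 Compounds are applied to the cln2 rad14 yeast strain, and growth is then compared with that of vehicle-treated cultures to give inhibition.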

[10] = NCI Yeast Anticancer Drug Screen. Data for the wt2 strain (AID 169);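 further: 0% = growth of vehicle-treated yeast cultures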; conditions: S. cerevisiae wt2 strain growth inhibition, stronger effect = higher value
Summary of the method: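 This strain belongs to a panel of yeast strains with defined genetic alterations in DNA damage repair or cell cycle control. Compounds are applied, and growth inhibition is measured against vehicle-treated cultures.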

[11] = NCI Yeast Anticancer Drug Screen. Data for the mlh1 strain (AID 171);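 further: 0% = growth of vehicle-treated control cultures of the same strain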; conditions: S. cerevisiae mlh1 strain growth inhibition, stronger effect = higher value
Summary of the method: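 Growth of the mutant yeast strain after compound exposure, expressed as inhibition relative to vehicle-only controls.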

[12] = NCI Yeast Anticancer Drug Screen. Data for the sgs1 strain (AID 173);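 further: 0% = growth of vehicle-only control cultures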; conditions: S. cerevisiae sgs1 mutant, stronger effect = higher value
Summary of the method: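 Growth of a yeast strain bearing a defined genetic alteration is measured after compound treatment. Inhibition is expressed relative to vehicle-only controls.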

[13] = NCI Yeast Anticancer Drug Screen. Data for the mlh1 rad18 strain (AID 175); conditions: S. cerevisiae mlh1 rad18 strain growth inhibition, stronger effect = higher value
Summary of the method: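 Read-out is yeast growth inhibition, calculated against vehicle-only controls. The compound was applied to a strain engineered with DNA damage repair alterations.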

[14] = NCI Yeast Anticancer Drug Screen. Data for the rad18 strain (AID 177); conditions: S. cerevisiae rad18 mutant growth inhibition, stronger effect = higher value
Summary of the method: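 Growth of the mutant yeast strain after compound exposure, normalised to vehicle-only cultures.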

[15] = NCI Yeast Anticancer Drug Screen. Data for the bub3 strain (AID 167); conditions: S. cerevisiae bub3 mutant strain, stronger effect = higher value
Summary of the method: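 In this screen, a yeast mutant lacking normal mitotic checkpoint function is challenged with compound. Relative growth versus vehicle gives the inhibition value.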

[16] = at 5.0 µM (retest, dose inferred, filed as 0.5)
[17] = at 50.0 µM (retest, dose inferred, filed as 5.0)

Measured: growth inhibition

C=C1CC(CCCl)(c2ccccc2)OC1=O (stereo not drawn)
inactive: [1]; at 1.2 µM -37% | [1]; at 3.7 µM -25% | [1]; at 11.0 µM 17% | [2]; at 1.2 µM -13% | [2]; at 3.7 µM -16% | [2]; at 11.0 µM 25% | [3]; at 1.2 µM 0% | [3]; at 3.7 µM 2% | [3]; at 11.0 µM 19% | [3]; at 33.0 µM 48% | [4]; at 1.2 µM -25% | [4]; at 3.7 µM -3% | [5]; at 1.2 µM 0% | [5]; at 3.7 µM 13% | [5]; [16] 4% | [5]; at 11.0 µM 33% | [6]; at 1.2 µM -4% | [6]; at 3.7 µM 16% | [6]; [16] 13% | [6]; at 11.0 µM 65% | [7]; [16] -8% | [8]; at 1.2 µM 4% | [8]; at 3.7 µM 7% | [8]; at 11.0 µM 24% | [9]; [16] 18% | [10]; at 1.2 µM -22% | [10]; at 3.7 µM -20% | [10]; at 11.0 µM 38% | [11]; at 1.2 µM 21% | [11]; at 3.7 µM 35% | [12]; at 1.2 µM 4% | [12]; at 3.7 µM 2% | [12]; at 11.0 µM 59% | [13]; [16] 22% | [14]; at 1.2 µM 0% | [14]; at 3.7 µM 13% | [14]; at 11.0 µM 61%
active: [1]; at 33.0 µM 88% | [1]; at 100.0 µM 99% | [2]; at 33.0 µM 84% | [2]; at 100.0 µM 98% | [3]; at 100.0 µM 92% | [4]; at 11.0 µM 78% | [4]; at 33.0 µM 98% | [4]; at 100.0 µM 99% | [5]; at 33.0 µM 91% | [5]; [17] 94% | [5]; at 50.0 µM 92.5% | [5]; at 100.0 µM 98% | [6]; at 33.0 µM 93% | [6]; [17] 98% | [6]; at 50.0 µM 93.5% | [6]; at 100.0 µM 99% | [7]; [17] 96% | [7]; at 50.0 µM 93.5% | [8]; at 33.0 µM 85% | [8]; at 100.0 µM 98% | [9]; [17] 93% | [9]; at 50.0 µM 90.9% | [10]; at 33.0 µM 95% | [10]; at 100.0 µM 95% | [11]; at 11.0 µM 82% | [11]; at 33.0 µM 97% | [11]; at 100.0 µM 99% | [12]; at 33.0 µM 96% | [12]; at 100.0 µM 99% | [13]; [17] 98% | [13]; at 50.0 µM 91.2% | [14]; at 33.0 µM 94% | [14]; at 100.0 µM 99%

N/C(=N/N=C/c1cc(Br)cc(Br)c1O)NO
active: [1]; at 33.0 µM 90% | [1]; at 100.0 µM 97% | [2]; at 33.0 µM 90% | [2]; at 100.0 µM 98% | [3]; at 100.0 µM 73% | [4]; at 33.0 µM 95% | [4]; at 100.0 µM 98% | [5]; at 33.0 µM 90% | [5]; [17] 99% | [5]; at 50.0 µM 96.1% | [5]; at 100.0 µM 97% | [6]; at 33.0 µM 87% | [6]; [17] 99% | [6]; at 50.0 µM 85.8% | [6]; at 100.0 µM 96% | [7]; [17] 99% | [7]; at 50.0 µM 97.8% | [8]; at 33.0 µM 95% | [8]; at 100.0 µM 98% | [9]; [17] 99% | [9]; at 50.0 µM 92.3% | [15]; at 33.0 µM 93% | [15]; [17] 99% | [15]; at 50.0 µM 87% | [15]; at 100.0 µM 97% | [10]; at 33.0 µM 94% | [10]; at 100.0 µM 98% | [11]; at 33.0 µM 93% | [11]; at 100.0 µM 97% | [12]; at 33.0 µM 93% | [12]; at 100.0 µM 96% | [13]; [17] 99% | [13]; at 50.0 µM 98.7% | [14]; at 11.0 µM 75% | [14]; at 33.0 µM 94% | [14]; at 100.0 µM 97%
inactive: [1]; at 1.2 µM -37% | [1]; at 3.7 µM -26% | [1]; at 11.0 µM 17% | [2]; at 1.2 µM -94% | [2]; at 3.7 µM -40% | [2]; at 11.0 µM -13% | [3]; at 1.2 µM -27% | [3]; at 3.7 µM -24% | [3]; at 11.0 µM -6% | [3]; at 33.0 µM 28% | [4]; at 1.2 µM -36% | [4]; at 3.7 µM -27% | [4]; at 11.0 µM 66% | [5]; at 1.2 µM -39% | [5]; at 3.7 µM -34% | [5]; [16] -1% | [5]; at 11.0 µM 6% | [6]; at 1.2 µM -89% | [6]; at 3.7 µM -62% | [6]; [16] 13% | [6]; at 11.0 µM -6% | [7]; [16] 10% | [8]; at 1.2 µM -6% | [8]; at 3.7 µM -11% | [8]; at 11.0 µM 25% | [9]; [16] 7% | [15]; at 1.2 µM -40% | [15]; at 3.7 µM -60% | [15]; [16] -5% | [15]; at 11.0 µM 44% | [10]; at 1.2 µM -2% | [10]; at 3.7 µM -9% | [10]; at 11.0 µM 35% | [11]; at 1.2 µM -78% | [11]; at 3.7 µM -40% | [11]; at 11.0 µM 58% | [12]; at 1.2 µM -35% | [12]; at 3.7 µM -28% | [12]; at 11.0 µM 59% | [13]; [16] 16% | [14]; at 1.2 µM -30% | [14]; at 3.7 µM -20%
